# Assay results as given in PubChem BioAssay (NCATS).
# Records with an inconclusive call do not appear. Entries that show only a call come without a potency. The source holds several records for some structures; these can differ, active in one and inactive in another. Calls of active or inactive are those of the source. Calls come from the whole dose curve; as a rule, active = well fitted curve in the direction sought with a large enough effect; inconclusive = small, poorly fitted or top-dose-only effect, or another doubt; inactive = no such curve, though single readings can be large; an effect the other way counts as inactive or inconclusive.
# Biological target: Flap endonuclease 1 (Homo sapiens) (UniProt P39748)
# Experiment: qHTS Validation Assay for the Inhibitors of Human Flap endonuclease 1 (FEN1) (AID 488816)
# Settings: FEN1 nuclease activity, fluorogenic DNA substrate; series mostly up to 57.1 µM
# Summary of the method: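 Steps: add FEN1 (10 nM reagent) or buffer only; pin compounds; hold 15 min at room temperature; start with substrate, 50 nM final; read at 0 and 15 min; correct, normalize and fit a four-parameter Hill curve.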
# Potency is the fitted concentration of half-maximal effect.
# Flap endonuclease 1 (Homo sapiens), sequence (P39748 whole entry, looked up): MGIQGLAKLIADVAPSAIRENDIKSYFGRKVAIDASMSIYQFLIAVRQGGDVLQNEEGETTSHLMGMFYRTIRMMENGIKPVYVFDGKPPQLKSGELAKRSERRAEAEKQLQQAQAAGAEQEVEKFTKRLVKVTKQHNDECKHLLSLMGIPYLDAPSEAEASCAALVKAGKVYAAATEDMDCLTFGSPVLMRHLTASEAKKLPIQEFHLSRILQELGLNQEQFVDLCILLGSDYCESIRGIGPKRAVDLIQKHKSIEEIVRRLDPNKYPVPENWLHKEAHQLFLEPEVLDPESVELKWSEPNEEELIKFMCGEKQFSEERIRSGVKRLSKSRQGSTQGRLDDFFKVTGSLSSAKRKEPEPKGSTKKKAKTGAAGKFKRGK
row,SMILES,Potency
1,Cc1cn([C@H]2C=C[C@@H](CO)O2)c(=O)[nH]c1=O,inactive
2,CC(CCc1ccc(O)cc1)NCCc1ccc(O)c(O)c1 (stereo not given),inactive
3,CCCCc1oc2ccccc2c1C(=O)c1cc(I)c(OCCN(CC)CC)c(I)c1,inactive
4,CCC1(c2ccccc2)C(=O)NCNC1=O,inactive
5,NS(=O)(=O)c1cc2c(cc1Cl)NCNS2(=O)=O,inactive
6,NC(CO)C(=O)NNCc1ccc(O)c(O)c1O (stereo not given),inactive
7,C[C@H]1c2cccc(O)c2C(O)=C2C(=O)[C@]3(O)C(O)=C(C(N)=O)C(=O)[C@@H](N(C)C)[C@@H]3[C@@H](O)[C@@H]21,23.8 µM (active)
8,CC(C)C(=O)Nc1ccc([N+](=O)[O-])c(C(F)(F)F)c1,inactive
9,CCC1(C)CC(=O)NC1=O (stereo not given),inactive
10,NCCCCCC(=O)O,inactive
11,CN1CCC(=C2c3ccccc3CC(=O)c3sccc32)CC1,inactive
12,C[C@](N)(Cc1ccc(O)c(O)c1)C(=O)O,0.844 µM (active)
13,Clc1ccccc1C(c1ccccc1)(c1ccccc1)n1ccnc1,inactive
14,NC(=O)OCC(COC(N)=O)c1ccccc1,inactive
15,Nc1nnc(-c2cccc(Cl)c2Cl)c(N)n1,inactive
16,COc1ccc2[nH]cc(CCNC(C)=O)c2c1,inactive
17,Cc1ccccc1N1C(=O)c2cc(S(N)(=O)=O)c(Cl)cc2NC1C (stereo not given),inactive
18,CN(C)c1nc(N(C)C)nc(N(C)C)n1,inactive
19,CCOC(=O)C(C)(C)Oc1ccc(Cl)cc1,inactive
20,CCc1cccc2c3c([nH]c12)C(CC)(CC(=O)O)OCC3 (stereo not given),inactive
21,Cc1cc(C(C)(C)C)c(O)c(C)c1CC1=NCCN1,inactive
22,CC(C)(Oc1ccc(C2CC2(Cl)Cl)cc1)C(=O)O (stereo not given),inactive
23,COc1ccc2c(c1)c(CC(=O)O)c(C)n2C(=O)c1ccc(Cl)cc1,inactive

# Biological target: M-phase phosphoprotein 8 (Homo sapiens) (UniProt Q99549)
# Experiment: qHTS Validation Assay for Inhibitors for MPP8 Chromodomain Interactions with Methylated Histone Tails (AID 488949); note: nearly all actives have a fitted effect of over 55% in size
# Settings: AlphaScreen MPP8 binding to H3K9me3 peptide; series mostly up to 57.1 µM
# Summary of the method: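 AlphaScreen read-out: streptavidin donor and nickel chelate acceptor beads (final 10 ug/mL), 30 min in the dark at RT. Complex of 50 nM MPP8 and 50 nM b-H3(1-18)K9me3 peptide had been exposed to compounds for 30 min beforehand.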
# M-phase phosphoprotein 8 (Homo sapiens), sequence (Q99549 whole entry, looked up): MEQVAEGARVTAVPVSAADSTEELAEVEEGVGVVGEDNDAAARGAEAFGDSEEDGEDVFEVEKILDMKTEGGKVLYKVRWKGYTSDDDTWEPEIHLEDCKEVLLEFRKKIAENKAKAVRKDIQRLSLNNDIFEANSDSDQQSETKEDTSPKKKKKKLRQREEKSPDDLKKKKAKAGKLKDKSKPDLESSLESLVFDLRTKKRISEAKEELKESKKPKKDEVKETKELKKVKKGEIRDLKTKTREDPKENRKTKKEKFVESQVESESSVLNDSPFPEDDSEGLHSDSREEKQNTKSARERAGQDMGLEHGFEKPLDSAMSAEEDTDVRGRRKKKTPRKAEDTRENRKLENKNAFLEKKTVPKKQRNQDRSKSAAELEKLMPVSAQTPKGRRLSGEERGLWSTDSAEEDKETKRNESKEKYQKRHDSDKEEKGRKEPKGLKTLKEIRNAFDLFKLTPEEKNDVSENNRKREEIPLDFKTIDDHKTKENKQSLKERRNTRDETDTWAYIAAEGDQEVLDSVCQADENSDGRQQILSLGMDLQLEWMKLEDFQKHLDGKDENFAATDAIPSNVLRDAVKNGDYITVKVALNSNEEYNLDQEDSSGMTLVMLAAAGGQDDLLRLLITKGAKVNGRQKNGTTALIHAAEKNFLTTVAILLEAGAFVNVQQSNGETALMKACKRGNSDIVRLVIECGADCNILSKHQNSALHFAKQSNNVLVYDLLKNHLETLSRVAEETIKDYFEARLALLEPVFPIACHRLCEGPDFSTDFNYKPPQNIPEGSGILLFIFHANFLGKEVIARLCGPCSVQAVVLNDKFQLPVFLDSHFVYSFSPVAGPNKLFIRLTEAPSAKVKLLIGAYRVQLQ
row,SMILES,Potency
1,Cc1cn([C@H]2C=C[C@@H](CO)O2)c(=O)[nH]c1=O,inactive
2,Cn1c(=O)c2c(ncn2C)n(C)c1=O,inactive
3,CC12CC3CC(C)(C1)CC(N)(C3)C2,inactive
4,CC(CCc1ccc(O)cc1)NCCc1ccc(O)c(O)c1 (stereo not given),inactive
5,CCCCc1oc2ccccc2c1C(=O)c1cc(I)c(OCCN(CC)CC)c(I)c1,inactive
6,CC1COc2c(N3CCN(C)CC3)c(F)cc3c(=O)c(C(=O)O)cn1c23 (stereo not given),inactive
7,CCOC(=O)c1ncn2c1CN(C)C(=O)c1cc(F)ccc1-2,inactive
8,CCC1(c2ccccc2)C(=O)NCNC1=O,inactive
9,NS(=O)(=O)c1cc2c(cc1Cl)NCNS2(=O)=O,inactive
10,CN1CCN2c3ccccc3Cc3ccccc3C2C1 (stereo not given),inactive
11,NC(CO)C(=O)NNCc1ccc(O)c(O)c1O (stereo not given),31.6 µM (active)
12,C[C@H]1c2cccc(O)c2C(O)=C2C(=O)[C@]3(O)C(O)=C(C(N)=O)C(=O)[C@@H](N(C)C)[C@@H]3[C@@H](O)[C@@H]21,inactive
13,CCC1(C)CC(=O)NC1=O (stereo not given),inactive
14,NCCCCCC(=O)O,inactive
15,CN1CCC(=C2c3ccccc3CC(=O)c3sccc32)CC1,inactive
16,C[C@](N)(Cc1ccc(O)c(O)c1)C(=O)O,1.89 µM (active)
17,Clc1ccccc1C(c1ccccc1)(c1ccccc1)n1ccnc1,inactive
18,NC(=O)OCC(COC(N)=O)c1ccccc1,inactive
19,Nc1nnc(-c2cccc(Cl)c2Cl)c(N)n1,inactive
20,NC12CC3CC(CC(C3)C1)C2,inactive
21,COc1ccc2[nH]cc(CCNC(C)=O)c2c1,inactive
22,Nc1nc2c(ncn2COC(CO)CO)c(=O)[nH]1,inactive
23,Cc1ccccc1N1C(=O)c2cc(S(N)(=O)=O)c(Cl)cc2NC1C (stereo not given),inactive
24,CN(C)c1nc(N(C)C)nc(N(C)C)n1,inactive
25,CCOC(=O)C(C)(C)Oc1ccc(Cl)cc1,inactive
26,CCc1cccc2c3c([nH]c12)C(CC)(CC(=O)O)OCC3 (stereo not given),inactive
27,Cc1cc(C(C)(C)C)c(O)c(C)c1CC1=NCCN1,inactive
28,CC(C)(Oc1ccc(C2CC2(Cl)Cl)cc1)C(=O)O (stereo not given),39.8 µM (active) and inactive
29,COc1ccc2c(c1)c(CC(=O)O)c(C)n2C(=O)c1ccc(Cl)cc1,inactive

# Biological target: Chromobox protein homolog 1 (Homo sapiens) (UniProt P83916)
# Experiment: qHTS Validation Assay for Inhibitors of HP1-beta Chromodomain Interactions with Methylated Histone Tails (AID 488953); note: nearly all actives have a fitted effect of over 50% in size
# Settings: HP1-beta chromodomain / methylated histone peptide binding assay; series mostly up to 114 µM
# Summary of the method: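 AlphaScreen proximity signal from streptavidin donor and nickel chelate acceptor beads (final 10 ug/mL) after 30 min dark incubation. Compounds had 30 min at room temperature with preformed complex of 50 nM HP1-beta and 50 nM b-H3(1-18)K9me3 in PBS pH 7.4 with 0.01% Tween-20.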
# Chromobox protein homolog 1 (Homo sapiens), sequence (P83916 whole entry, looked up): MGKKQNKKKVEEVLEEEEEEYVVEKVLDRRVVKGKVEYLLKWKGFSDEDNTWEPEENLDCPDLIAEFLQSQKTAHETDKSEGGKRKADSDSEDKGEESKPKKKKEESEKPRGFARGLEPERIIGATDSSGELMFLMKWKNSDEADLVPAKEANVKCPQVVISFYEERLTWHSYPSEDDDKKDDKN
row,SMILES,Potency
1,Cc1cn([C@H]2C=C[C@@H](CO)O2)c(=O)[nH]c1=O,inactive
2,Cn1c(=O)c2c(ncn2C)n(C)c1=O,inactive
3,CC12CC3CC(C)(C1)CC(N)(C3)C2,inactive
4,CCCCc1oc2ccccc2c1C(=O)c1cc(I)c(OCCN(CC)CC)c(I)c1,44.7 µM (active)
5,CC1COc2c(N3CCN(C)CC3)c(F)cc3c(=O)c(C(=O)O)cn1c23 (stereo not given),inactive
6,CCOC(=O)c1ncn2c1CN(C)C(=O)c1cc(F)ccc1-2,inactive
7,CCC1(c2ccccc2)C(=O)NCNC1=O,inactive
8,NS(=O)(=O)c1cc2c(cc1Cl)NCNS2(=O)=O,inactive
9,NC(CO)C(=O)NNCc1ccc(O)c(O)c1O (stereo not given),35.5 µM (active)
10,CCC1(C)CC(=O)NC1=O (stereo not given),inactive
11,C[C@](N)(Cc1ccc(O)c(O)c1)C(=O)O,1.89 µM (active)
12,Clc1ccccc1C(c1ccccc1)(c1ccccc1)n1ccnc1,0.0084 µM (active)
13,NC(=O)OCC(COC(N)=O)c1ccccc1,inactive
14,Nc1nnc(-c2cccc(Cl)c2Cl)c(N)n1,inactive
15,NC12CC3CC(CC(C3)C1)C2,inactive
16,COc1ccc2[nH]cc(CCNC(C)=O)c2c1,inactive
17,Nc1nc2c(ncn2COC(CO)CO)c(=O)[nH]1,inactive
18,CN(C)c1nc(N(C)C)nc(N(C)C)n1,inactive
19,CCOC(=O)C(C)(C)Oc1ccc(Cl)cc1,inactive
20,CCc1cccc2c3c([nH]c12)C(CC)(CC(=O)O)OCC3 (stereo not given),inactive
21,Cc1cc(C(C)(C)C)c(O)c(C)c1CC1=NCCN1,inactive
22,CC(C)(Oc1ccc(C2CC2(Cl)Cl)cc1)C(=O)O (stereo not given),inactive
23,COc1ccc2c(c1)c(CC(=O)O)c(C)n2C(=O)c1ccc(Cl)cc1,inactive
